Assay results as given in PubChem BioAssay AID463173 (ICCB-Longwood Screening Facility, Harvard Medical School, 2010).
Hit rate of the full screen: of about 52,000 compounds, about 1,700 (3.3%) were called active. No stated cut-off is given here; in the data, active means survival mostly below about 52% (no sharp cut-off); inactive means mostly above about 56%. Many of the other results were omitted from the sample, so actives are more common in it than they were.

The molecules below were run on Wild type (assay: growth inhibition of S. aureus wild type versus tarO mutant, primary screen, teichoic acid synthesis inhibitors, RN4220, OD600 (AID 463173)). Settings: S. aureus RN4220 wild type/DeltatarO growth, OD600, 18 h, active compounds read low, concentration not given here.

Question: `Cc1cc(NC(=O)c2cccn(Cc3cccc(Cl)c3)c2=O)no1` was tested. Which survival did it give?
Answer: The survival was 72% (inactive).

Question: For `CCCOc1ccc(C2SCC(=O)Nc3c2c(C)nn3-c2cccc(C)c2)cc1OC` (stereo not drawn), which survival is on record?
Answer: Its survival is 62% (inactive).

Question: For `N#CC(C#N)=Cc1cc(Br)cs1`, which survival is on record?
Answer: The survival was 94% (inactive).

Question: For `Cc1cccc(-c2nc(CN3C(=O)CN=C(c4ccccc4)c4ccccc43)c(C)o2)c1`, which survival is on record?
Answer: Its survival is 2% (active).

Question: How did the survival turn out when `Cc1cccc(-n2c(/C=C/c3c(C)[nH]c4ccccc34)nc3ccccc3c2=O)c1` was run?
Answer: Its survival is 108% (inactive).

Question: `CCCOc1ccc(CCN)cc1Cl` was tested. Which survival did it give?
Answer: The survival was 107% (inactive).

Question: For `N#Cc1cc2c(nc1SCC(=O)Nc1cccc(C(F)(F)F)c1)C1CCN2CC1`, which survival is on record?
Answer: The survival was 0% (active).

Question: With `O=C(Nc1ccc(Br)cc1C(=O)c1ccccc1)c1ccccc1` as the molecule, how does the survival read?
Answer: Its survival is -1% (active).

Question: For `O=C(CN1C(=O)CN=C(c2ccccc2)c2ccccc21)Nc1cccc(C(F)(F)F)c1`, which survival is on record?
Answer: The survival was 48% (inactive).

Question: Which survival does the source give for `Cc1cccc(NC(=O)Cn2cc(C(=O)c3ccccc3)c3ccccc32)c1C` here?
Answer: The survival was 71% (inactive).

Question: Which survival does the source give for `Cc1cccc(-n2nc(C)c3c2NC(=O)CSC3c2ccccc2Cl)c1` (stereo not drawn) here?
Answer: The survival was 64% (inactive).

Question: With `COc1ccccc1NC(=O)N(Cc1ccc2c(c1)OCO2)C1CCN(Cc2ccccc2)CC1` as the molecule, how does the survival read?
Answer: The survival was 78% (inactive).

Question: `Cn1c(=O)n(C)c2cc(CNCCc3ccc(F)cc3)ccc21` was tested. Which survival did it give?
Answer: The survival was 86% (inactive).

Question: With `N#Cc1cc2c(nc1SCC(=O)Nc1ccc(Cl)c(C(F)(F)F)c1)C1CCN2CC1` as the molecule, how does the survival read?
Answer: The survival was 2% (active).

Question: How did the survival turn out when `O=C1CN=C(c2ccccc2Cl)c2cc(Cl)ccc2N1Cc1cccc(Cl)c1` was run?
Answer: Its survival is 128% (inactive).

Question: Which survival does the source give for `CCCc1nc2ccccc2c(=O)n1-c1ccccc1` here?
Answer: The survival was 127% (inactive).

Question: `CC(C)C(=O)c1cn(Cc2ccccc2C#N)c2ccccc12` was tested. Which survival did it give?
Answer: Its survival is 115% (inactive).

Question: `Cc1ccc(Cn2cccc(C(=O)Nc3cc(C)on3)c2=O)cc1` was tested. Which survival did it give?
Answer: Its survival is 81% (inactive).

Question: With `Cc1ccc(OCC(=O)Nc2ccc(Cl)cc2C(=O)c2ccccc2)cc1C` as the molecule, how does the survival read?
Answer: The survival was 75% (inactive).

Question: How did the survival turn out when `Cc1cc(-n2c(/C=C/c3ccc(Br)s3)nc3ccccc3c2=O)ccc1Br` was run?
Answer: The survival was 66% (inactive).

Question: With `O=C(COc1ccccc1)N1CCN(Cc2ccc(Br)cc2)CC1` as the molecule, how does the survival read?
Answer: The survival was 100% (inactive).

Question: For `Cc1cccc2sc(NC(=O)c3cccn(Cc4ccccc4)c3=O)nc12`, which survival is on record?
Answer: Its survival is 78% (inactive).

Question: How did the survival turn out when `COc1ccc(CC2C(=O)N(C)C(=O)N(C)C2=O)cc1` was run?
Answer: The survival was 112% (inactive).
